Records with an inconclusive call do not appear. Unmarked numbers belong to inactive results. Calls of active or inactive are those of the source. Calls follow the shape of the dose curve; as a rule, active = well fitted cell-killing curve with a large enough effect; inconclusive = small, poorly fitted or top-dose-only effect, or effect the other way; inactive = no such curve, though single readings can be large or run the other way.
Each molecule was assayed on Jar (assay: Confirmatory qHTS for gynecologic anti-cancer compounds from libraries of approved drugs and bioactive compounds). Conditions: gynecologic cancer cell panel viability, ATPlite luminescence, 48 h; series mostly up to 57.6 µM; activity change, negative = viability loss: at the top concentration.
How it was run: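 1,000 cells/well; 16 h pre-incubation 37 C, 5% CO2; pin-transferred cpd in DMSO, 11 conc (1:3), 57.5 uM–0.977 nM; 48 h; ATPlite, 15 min RT; luminescence → IC50.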
% is scaled to controls: 0 for no effect and ±100 for the full control effect; potency is read from the fitted curve at half-maximal effect.
Also: nearly all actives have a fitted effect of over 55% in size.

**Q.** For `COc1ccc2cc3[n+](cc2c1OC)CCc1cc2c(cc1-3)OCO2`, which Potency is on record?
**A.** Its Potency is 4.32 µM (active).

**Q.** With `COc1ccc(-c2ccc3c(N4CCOCC4C)nc(N4CCOCC4C)nc3n2)cc1CO` (stereo not drawn) as the molecule, how does the “activity change, negative = viability loss” value read?
**A.** Its value is 13.6%.

**Q.** With `CCOc1cc2ncc(C#N)c(Nc3ccc(F)c(Cl)c3)c2cc1NC(=O)/C=C/CN(C)C` as the molecule, how does the Potency read?
**A.** The Potency was 1.72 µM (active).
